Bioassay records from PubChem.
Most compounds without a hit are left out; they make up all but 1.8% or so of the library.
CtBP-E1A inh: CtBP/E1A binding inhibition; AlphaScreen GST-E1A/His-CtBP binding, 1536-well; hits give low values; activity change, % (test concentration not listed); 340,000 compounds, 0.49% hits
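In 5 uL wells, 23 nL compound meets equimolar GST-E1A and His-CtBP (5X stock 125 nM each) for 2 h, 37 °C. Beads (5X, 50 ug/mL) then 1 h, 37 °C, dark.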
PI5P4K alpha inh: blocks human PI5P4K alpha kinase activity. PI5P4Kalpha enzyme, ADP-Glo luminescence, 60 min; hits give low values. max response, %. 330,000 compounds, 1.2% hits; active = max response of -50% or lower; inconclusive = between -30% and -50%; inactive = -30% or higher; note: value at the top dose of about 77 µM
Target sequence (P48426 whole entry, looked up): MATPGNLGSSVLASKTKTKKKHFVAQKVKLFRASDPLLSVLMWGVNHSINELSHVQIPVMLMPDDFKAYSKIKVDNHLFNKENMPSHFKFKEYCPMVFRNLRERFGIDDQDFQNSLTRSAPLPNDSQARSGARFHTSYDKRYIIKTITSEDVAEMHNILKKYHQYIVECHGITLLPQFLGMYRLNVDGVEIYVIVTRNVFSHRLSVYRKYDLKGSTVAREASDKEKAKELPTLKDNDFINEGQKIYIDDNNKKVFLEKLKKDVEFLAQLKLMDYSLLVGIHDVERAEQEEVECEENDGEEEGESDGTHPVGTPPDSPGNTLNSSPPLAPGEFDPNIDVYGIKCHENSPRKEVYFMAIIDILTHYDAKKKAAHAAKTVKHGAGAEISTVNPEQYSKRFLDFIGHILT
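ADP-Glo luminescence end-point read after a 60 min room-temperature kinase reaction of PI5P4Kalpha plus substrate, initiated with ATP at 5 microM final. Buffer: 0.038 M HEPES pH 7.4, EGTA, 0.1% CHAPS, 5% DMSO.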
Six1-Eya2 inh: Six1/Eya2 interaction inhibition. Q15475+O00167. 360,000 compounds, 0.56% hits. activity change, % (concentration not given with the values). AlphaScreen GST-Six1/His-Eya2 binding, biochemical; hits give low values
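AlphaScreen with GST-Six1 and His-Eya2 (5X mix: 250 nM and 500 nM), glutathione donor and nickel acceptor beads; buffer 50 mM Tris pH 8.0, 300 mM NaCl, 1 mM TCEP; 1 h at 37 C in the dark.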
PI4K2A block: PI4K2A (human) kinase inhibition; Q9BTU6; AID 1346378; 420,000 compounds, 0.13% hits; purified PI4K2A, ADP-Glo luminescence, 1 h; hits give low values; activity change, negative = inhibition, % at 76.9 µM; in the data active = activity change below about -50%; inconclusive = mostly about -30% to -49%;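 note: -100% = wells without enzyme as full effect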
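ADP-Glo luminescence measured ADP generated by PI4K2A enzyme (4 ug/mL before mixing) with 1.2 mM PI substrate (pre-mix) and 300 microM ATP (pre-mix). Tris pH7.5 buffer with MgCl2, Triton X-100; 1 h reaction at ambient temperature.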
Akt phos inh: Akt phosphorylation inhibition | Neuro2A IGF-stimulated pAkt S473 HTRF, 20 min; hits give low values | activity change, % for hits at 50 µM | 360,000 compounds, 0.32% hits | AID 651550; in the data active = activity change below about -80%; inconclusive = mostly about -51% to -80%
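Single-point screen (50 µM final compound) in Neuro2A cells stimulated 20 min with 6 nM IGF at 37 deg C. After lysis, Ser473-phosphorylated Akt read by HTRF (ex 330 nm, em 615/665 nm) as the 665/615 ratio.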
Numbers without * were called inactive. Cut-off read from the data, not from the text of the source, unless noted: active = activity change below about -65%; inconclusive = mostly about -30% to -63%; inactive = weaker than that. Unless noted, % is set by controls: 0 for no effect and ±100 for the full control effect.

Results for COc1ccc(-c2nc3ccc(Cl)cn3c2Cc2ccccc2C(F)(F)F)cc1OC ?
CtBP-E1A inh: -11; PI5P4K alpha inh: -5; Six1-Eya2 inh: -19; PI4K2A block: -5; Akt phos inh: inactive

Results for CCOC(=O)c1nn(C23CC4CC(CC(C4)C2)C3)c2c1C(=O)N(c1ccc(C)cc1)C2=O ?
CtBP-E1A inh: 1; PI5P4K alpha inh: 2; Six1-Eya2 inh: 3; PI4K2A block: 8; Akt phos inh: -110%*

Results for COc1ccc2[nH]c(=O)c(-c3nnn(-c4ccc(F)cc4)n3)cc2c1 ?
CtBP-E1A inh: -1; PI5P4K alpha inh: -12; Six1-Eya2 inh: 0; PI4K2A block: 0; Akt phos inh: inactive

What do the screens show for `O=S(=O)(c1ccc(NC(=S)NN=Cc2ccccc2O)cc1)N1CCCCC1`?
CtBP-E1A inh: -89*; PI5P4K alpha inh: -23; Six1-Eya2 inh: -86*; PI4K2A block: 7; Akt phos inh: inactive

What do the screens show for `Oc1ccc(C=Nc2ccc(N3CCOCC3)cc2)c(O)c1`?
CtBP-E1A inh: 0; PI5P4K alpha inh: -60*; Six1-Eya2 inh: 7; PI4K2A block: -9; Akt phos inh: inactive

What do the screens show for `CCOC(=O)/C=C1\SCC(=O)N1CC(=O)NCCc1ccc(F)cc1`?
CtBP-E1A inh: 1; PI5P4K alpha inh: 2; Six1-Eya2 inh: 3; PI4K2A block: -6; Akt phos inh: inactive

Results for CCCCN(C(=O)c1cc(-c2ccc(F)cc2)nc2ccccc12)c1c(N)n(CCCC)c(=O)[nH]c1=O ?
CtBP-E1A inh: -1; PI5P4K alpha inh: -4; Six1-Eya2 inh: 0; PI4K2A block: -1; Akt phos inh: inactive

Results for COCCN1C(=O)C(=O)/C(=C(/O)c2cccc(S(=O)(=O)N(C)C)c2)C12C(=O)N(C)c1ccccc12 (stereo unspecified) ?
CtBP-E1A inh: -2; PI5P4K alpha inh: -7; Six1-Eya2 inh: 5; PI4K2A block: 25; Akt phos inh: -108%*

How did COc1cc(/C=N/NC(=O)c2ccc(C)nc2)cc([N+](=O)[O-])c1O do in these assays?
CtBP-E1A inh: -4; PI5P4K alpha inh: -25; Six1-Eya2 inh: -12; PI4K2A block: -4; Akt phos inh: inactive

Results for COCc1nnc(NS(=O)(=O)c2ccc(OC)cc2)s1 ?
PI5P4K alpha inh: 2; Six1-Eya2 inh: 9; PI4K2A block: -4; Akt phos inh: inactive

What do the screens show for `Oc1ccc2ccccc2c1N=Nc1ccc(F)cc1`?
CtBP-E1A inh: -24; PI5P4K alpha inh: 0; Six1-Eya2 inh: inconclusive; PI4K2A block: -4; Akt phos inh: inactive

What do the screens show for `CC1=C(C(=O)OCc2ccccc2)C(c2ccccc2Cl)NC(=O)N1CCCC(=O)O` (stereo unspecified)?
CtBP-E1A inh: -2; PI5P4K alpha inh: -73*; Six1-Eya2 inh: 3; PI4K2A block: -2; Akt phos inh: inactive

Results for O=[N+]([O-])c1cc(Cc2ccccc2)cc(C=Nc2ccc(N3CCOCC3)cc2)c1O ?
CtBP-E1A inh: 0; PI5P4K alpha inh: -51*; Six1-Eya2 inh: -15; PI4K2A block: inconclusive; Akt phos inh: inactive

Results for CSCc1cc(N2CCCC2)nc(-c2ccccc2)n1 ?
CtBP-E1A inh: 13; PI5P4K alpha inh: 8; Six1-Eya2 inh: 23; PI4K2A block: 3; Akt phos inh: inactive

How did Nc1nc(NCc2ccco2)nc(N2CCCCCC2)c1[N+](=O)[O-] do in these assays?
CtBP-E1A inh: 9; PI5P4K alpha inh: 3; Six1-Eya2 inh: inconclusive; PI4K2A block: -1; Akt phos inh: inactive

How did COc1cc(/C=N/Nc2nn3cnnc3c3ccccc23)ccc1O do in these assays?
CtBP-E1A inh: -89*; Six1-Eya2 inh: -89*; PI4K2A block: 2; Akt phos inh: inactive

Results for COc1ccc(N2C(=O)c3ccccc3NC2c2ccc(OC)c(CSc3ccccn3)c2)cc1 (stereo unspecified) ?
CtBP-E1A inh: -3; Six1-Eya2 inh: 4; PI4K2A block: 8; Akt phos inh: -92%*

Results for OC(COc1ccc2c(c1)CCC2)Cn1cnc2ccccc21 (stereo unspecified) ?
CtBP-E1A inh: -7; PI5P4K alpha inh: 16; Six1-Eya2 inh: -9; PI4K2A block: 1; Akt phos inh: -123%*

How did COc1ccccc1NC(=S)NC(=O)/C=C/c1ccco1 do in these assays?
CtBP-E1A inh: -11; PI5P4K alpha inh: inconclusive; Six1-Eya2 inh: -26; PI4K2A block: -11; Akt phos inh: inactive

Results for COCc1cn(-c2ccc3c(c2)[C@]2(CC(=O)N(C)C2c2ccccc2)C(=O)N3CC(C)C)nn1 (stereo partly specified) ?
PI4K2A block: 4
